Reference: PubChem BioAssay AID686979 (National Center for Advancing Translational Sciences (NCATS), 2013)
The campaign covered roughly 420,000 compounds. About 50,000 (12%) were called active. Roughly 26% stayed inconclusive and do not appear here. Many of the other results were omitted from the sample, so actives are more common in it than they were. Unmarked numbers belong to inactive results. Calls come from the whole dose curve; as a rule, active = well fitted inhibition curve with a large enough effect; inconclusive = small, poorly fitted or top-dose-only effect; inactive = flat fitted curve, though single readings scatter.

Assay: qHTS for Inhibitors of human tyrosyl-DNA phosphodiesterase 1 (TDP1): qHTS in cells in presence of CPT; note: nearly all actives have a fitted effect of over 55% in size
Details: chicken DT40 Tdp1-/-;hTDP1 cells + 20 nM CPT, ATP luminescence, 48 h; series mostly up to 46.2 µM; activity change, negative = growth inhibition: at the top concentration
In short: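 Chicken DT40 Tdp1-/- cells stably complemented with human TDP1 were seeded at 400 cells/well in medium containing 20 nM camptothecin, exposed to pin-transferred compounds, and grown at 37 °C for at least 48 hr. Viability was read as ATP luminescence.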
% is set by controls: 0 for no effect and ±100 for the full control effect; potency is the fitted concentration of half-maximal effect.

Q: With O=C(CCNS(=O)(=O)c1ccccc1C(F)(F)F)NCc1ccc2c(c1)OCO2 as the molecule, how does the “activity change, negative = growth inhibition” value read?
A: The value was -3.92%.

Q: For Cc1cc(Br)ccc1NC(=O)c1cnc(N2CCN(c3ccccn3)CC2)c2ccccc12, which Potency is on record?
A: Its Potency is 14.6 µM (active).

Q: For CN(C)S(=O)(=O)c1cc(C(=O)Nc2ccn(C)n2)c(Cl)cc1Cl, which “activity change, negative = growth inhibition” value is on record?
A: Its value is -4.09%.

Q: For NNC(=O)C1CC(O)CN1S(=O)(=O)c1ccc(Cl)cc1 (stereo not drawn), which “activity change, negative = growth inhibition” value is on record?
A: Its value is -1.12%.

Q: With CCC1OC(C2CC2)CC2=C1C(=O)OC(C)(C)O2 (stereo not drawn) as the molecule, how does the “activity change, negative = growth inhibition” value read?
A: The value was -4.59%.

Q: With Cc1ccc(N2CC(C(=O)Nc3ccc(S(=O)(=O)N4CCCC4)cc3)CC2=O)cc1C (stereo not drawn) as the molecule, how does the “activity change, negative = growth inhibition” value read?
A: The value was -24.4%.

Q: With COc1cc(NC(=O)C2CC(c3ccccc3O)=NO2)c(OC)cc1Cl (stereo not drawn) as the molecule, how does the “activity change, negative = growth inhibition” value read?
A: The value was 22.2%.

Q: With NS(=O)(=O)c1ccc(NC2=CC(c3ccc(F)cc3)N(c3ccc(S(N)(=O)=O)cc3)C2=O)cc1 (stereo not drawn) as the molecule, how does the “activity change, negative = growth inhibition” value read?
A: The value was -11.3%.

Q: For COc1cc(C(C(=O)NC2CCCC2)N(C(=O)c2ccco2)c2ccccc2C(C)=O)cc(OC)c1OC (stereo not drawn), which “activity change, negative = growth inhibition” value is on record?
A: Its value is -1.96%.

Q: Which “activity change, negative = growth inhibition” value does the source give for COc1ccc(C(=O)OCC(=O)N2CC(=O)Nc3ccccc32)cc1Br here?
A: The value was -8.62%.

Q: For CCN1CCN(CCCNC(=O)c2ccc3c(c2)sc2nc(-c4ccc(OC)cc4)cn23)CC1, which Potency is on record?
A: Its Potency is 0.92 µM (active).

Q: Which “activity change, negative = growth inhibition” value does the source give for COc1ccc(-c2cc(C(=O)NCc3ccco3)no2)cc1OC here?
A: The value was -0.397%.

Q: Which “activity change, negative = growth inhibition” value does the source give for Cc1cnc(NC(=O)c2ccc(Cl)nc2)s1 here?
A: The value was -19.3%.

Q: Which “activity change, negative = growth inhibition” value does the source give for Cc1ccc(OC(=O)c2cncc(Br)c2)c(C)c1 here?
A: The value was -11.9%.

Q: Which “activity change, negative = growth inhibition” value does the source give for CC(C)(C)NC(=O)NC(=O)COC(=O)C1(C)CC1(Cl)Cl (stereo not drawn) here?
A: The value was -3.94%.

Q: For COc1ccc(N(CC(=O)NCC2CCCO2)C(=O)CCC(=O)Nc2nccs2)c(OC)c1 (stereo not drawn), which “activity change, negative = growth inhibition” value is on record?
A: The value was -4.44%.

Q: Which “activity change, negative = growth inhibition” value does the source give for COC(=O)c1ccc(COC(=O)c2cnc(Cl)c(Cl)c2)cc1 here?
A: The value was 4.07%.

Q: Which “activity change, negative = growth inhibition” value does the source give for CN(NC(=O)C1CC(=O)N(c2ccccc2)C1)C1=NS(=O)(=O)c2ccccc21 (stereo not drawn) here?
A: Its value is 8.09%.

Q: With CCNc1nc(NCC)nc(N/N=C/c2ccc(O)c(OC)c2)n1 as the molecule, how does the “activity change, negative = growth inhibition” value read?
A: The value was -23%.

Q: Which “activity change, negative = growth inhibition” value does the source give for CCCn1nc(NS(=O)(=O)c2ccccc2)c2cc3cc(C)ccc3nc21 here?
A: The value was -16.6%.

Q: Which “activity change, negative = growth inhibition” value does the source give for O=C(O)CSCc1nc2ccccc2s1 here?
A: The value was -17%.

Q: Which “activity change, negative = growth inhibition” value does the source give for Cc1ccc2oc(C(=O)N3CCN(C)C[C@@H]3C(C)C)c(C)c2c1 here?
A: The value was -28%.

Q: With COC(=O)c1ccc(COc2ccc(C#N)cc2)o1 as the molecule, how does the “activity change, negative = growth inhibition” value read?
A: Its value is -0.114%.

Q: With CCCS(=O)(=O)NC(=O)C1(C)CCN(C(=O)c2sccc2C)C1 (stereo not drawn) as the molecule, how does the “activity change, negative = growth inhibition” value read?
A: The value was 2.03%.

Q: For Cc1cccc(-c2nnc(SCC(=O)O)n2Cc2ccccc2)c1, which “activity change, negative = growth inhibition” value is on record?
A: The value was 2.29%.

Q: With CCOCCn1c(C(C)C)nc2ccccc21 as the molecule, how does the “activity change, negative = growth inhibition” value read?
A: Its value is -0.999%.

Q: For Cc1nn(Cc2ccccc2)c(C)c1C(=O)N1CCN(CC(=O)Nc2ccccc2Cl)CC1, which Potency is on record?
A: Its Potency is 16.4 µM (active).

Q: Which Potency does the source give for Cc1oc2c(F)c(F)c(F)c(F)c2c1S(=O)(=O)Nc1cccc(C(F)(F)F)c1 here?
A: Its Potency is 11.6 µM (active).

Q: Which “activity change, negative = growth inhibition” value does the source give for Fc1ccc(-c2ccc(NCCN3CCOCC3)nn2)cc1 here?
A: Its value is 14.9%.

Q: Which Potency does the source give for CC(=O)c1ccc(NC(c2ccc(F)cc2)c2nnc(-c3ccccc3)o2)cc1 (stereo not drawn) here?
A: The Potency was 9.2 µM (active).

Q: With CCCN(c1ccc(C)cc1)c1nc(=O)c2cccnc2s1 as the molecule, how does the “activity change, negative = growth inhibition” value read?
A: Its value is -29.5%.

Q: With Cc1ccc2c(c1)N(CC(=O)N1CCC(C)CC1)C(=O)c1cccnc1O2 as the molecule, how does the “activity change, negative = growth inhibition” value read?
A: The value was 1.35%.

Q: With Cc1cccc(C)c1NC(=O)C(Cl)C(=O)c1ccccc1 (stereo not drawn) as the molecule, how does the Potency read?
A: Its Potency is 5.17 µM (active).

Q: For O=C1CCCc2c1nc(-c1cccc(Cl)c1)n2O, which “activity change, negative = growth inhibition” value is on record?
A: The value was -22.1%.

Q: Which Potency does the source give for COc1c(O)ccc2c1CN1CCc3cc4c(cc3C1C2)OCO4 (stereo not drawn) here?
A: Its Potency is 14.6 µM (active).

Q: With COc1ccc(N(Cc2ccccc2)S(=O)(=O)c2cccc(C(=O)O)c2)cc1 as the molecule, how does the “activity change, negative = growth inhibition” value read?
A: The value was -6.42%.

Q: For CCCc1nc(-c2cc3cc(C)ccc3[nH]c2=O)no1, which “activity change, negative = growth inhibition” value is on record?
A: Its value is -11.1%.

Q: Which Potency does the source give for COc1ccc(C(=O)Nc2cccc(NC(=O)c3ccc(OC)cc3OC)n2)c(OC)c1 here?
A: Its Potency is 20.6 µM (active).

Q: Which “activity change, negative = growth inhibition” value does the source give for CC(C)CNC(=O)C(=O)NCc1ccccc1 here?
A: The value was -5.58%.

Q: Which Potency does the source give for CC1=C/C(=N\OS(=O)(=O)c2ccccc2)C=CC1=O here?
A: The Potency was 0.631 µM (active).

Q: Which “activity change, negative = growth inhibition” value does the source give for COc1ccc(C2(O)C(=O)Nc3ccccc32)cc1 (stereo not drawn) here?
A: The value was 5.89%.

Q: Which Potency does the source give for CC1C(C)N(C(=O)CCl)c2ccccc2N1C(=O)CCl (stereo not drawn) here?
A: Its Potency is 0.58 µM (active).

Q: With c1ccc2cc(C3=NCCN3)ccc2c1 as the molecule, how does the “activity change, negative = growth inhibition” value read?
A: The value was 4.03%.

Q: With CSc1ccc(CNCCN2CCOCC2)cc1 as the molecule, how does the “activity change, negative = growth inhibition” value read?
A: The value was -4.96%.

Q: Which Potency does the source give for O=C(c1ccc2c(c1)N(Cc1ccc(F)cc1)C(=O)c1ccccc1S2(=O)=O)N1CCN(c2ccccn2)CC1 here?
A: Its Potency is 14.6 µM (active).

Q: Which “activity change, negative = growth inhibition” value does the source give for O=C(c1ccc(Cl)c(Cl)c1)N1CCCC1 here?
A: Its value is 3.77%.

Q: For CCOc1ccc(NC(=O)CSc2ncnc3c2sc2ccccc23)cc1, which “activity change, negative = growth inhibition” value is on record?
A: The value was -0.672%.

Q: With CN1CCNC(=O)C1CC(=O)NCCC1=CCCCC1 (stereo not drawn) as the molecule, how does the “activity change, negative = growth inhibition” value read?
A: The value was -0.969%.

Q: Which “activity change, negative = growth inhibition” value does the source give for Cc1cc(C)nc(NC(=O)c2cccc([N+](=O)[O-])c2)c1 here?
A: Its value is 0.531%.

Q: Which “activity change, negative = growth inhibition” value does the source give for CCc1nc2sc3c(Cl)ncnc3c2c2c1CCCC2 here?
A: The value was 9.75%.

Q: For COCCOC(=O)c1c(C)oc2cc(Br)c(OCC(N)=O)cc12, which “activity change, negative = growth inhibition” value is on record?
A: The value was -20.2%.

Q: With CC(C)(C)C(=O)c1c(N)[nH]c(C(=O)c2ccccc2)c1-c1ccc(F)cc1 as the molecule, how does the “activity change, negative = growth inhibition” value read?
A: The value was -29.4%.

Q: With CCn1cc(/C=C2/SC(=S)NC2=O)c(C)n1 as the molecule, how does the “activity change, negative = growth inhibition” value read?
A: The value was -18%.
